High-throughput results: PubChem, National Center for Advancing Translational Sciences (NCATS)
Methyltransferases = Primary Screen for Target Class Profiling of Small Molecule Inhibitors of Methyltransferases. hit rate 3.9% among 25,000. calls only at 40 µM. purified enzyme, MTase-Glo SAH luminescence; stronger effect = lower value; call rule not given here
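Each enzyme was reacted with SAM and its substrate, with compounds tested once at 40 uM; SAH formed was read by MTase-Glo luminescence.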
An asterisk follows results filed as active; i = inactive; + = active, no number; ! = not active in a repeat. Many of the other results were omitted from the sample, so hits are more common in it than they were. % is scaled to controls: 0 for no effect and ±100 for the full control effect.

SMILES | Methyltransferases
O=C(c1ccc2c(=O)nc3c(-c4ccccc4F)n[nH]n3c2c1)N1CCN(c2ccccn2)CC1 | i
O=C(c1ccccc1)c1c(O)cc(O)cc1O[C@@H]1O[C@H](CO)[C@@H](O)[C@H](O)[C@H]1O | +
CCc1cc2c(cc3n2CC(C)(C(=O)NC2CCCCCC2)N(Cc2cccnc2)C3=O)s1 (stereo not drawn) | i
Cc1c(Cl)cccc1N1C(=O)c2cc3sccc3n2CC1(C)C(=O)NC1CCC(C)CC1 (stereo not drawn) | i
O=S(=O)(Nc1cc(Cl)c(Oc2cnc3ccccc3c2)c(Cl)c1)c1ccc(Cl)cc1Cl | +
CC1CCCCC1NC(=O)C1(C)Cn2c(ccc2-c2ccco2)C(=O)N1Cc1ccc(F)cc1 (stereo not drawn) | i
C=C1C(=O)O[C@@H]2/C=C(\C)CC/C=C(/C=O)[C@H](OC)[C@@H](OC(=O)C(C)C)[C@@H]12 | i
CC1(C)O[C@@]2(C)CC[C@@H]1C[C@@H]2OC1OC(CO)C(O)C(O)C1O (stereo partly drawn) | +
COc1cccc(CN2C(=O)c3cc4ccc(OC)cc4n3CC2(C)C(=O)NC2CCCC2)c1 (stereo not drawn) | i
CCCNC(=O)Nc1ccc(Oc2ncnc3cc(OC)c(OC)cc23)cc1Cl | i
CNCCN(C)Cc1cn[nH]c1-c1ccc(OC2CC(OCCC3CCOCC3)C2)cc1 (stereo not drawn) | +
CN(C)C/C=C(/c1ccc(Br)cc1)c1cccnc1 | +
CC(C)CCN1C[C@@H]2C[C@H]1C(=O)N(Cc1cccnc1)c1ccccc1O2 | i
CCC/C=C\C=C/CCc1cc(O)c([C@@H]2O[C@H](CO)[C@@H](O)[C@H](O)[C@H]2O)c(O)c1C(=O)OC | i
COc1ccc(CCNc2nc3c(S(=O)(=O)c4ccc(C)cc4)nnn3c3ccccc23)cc1OC | i
CN1CCN(c2ccc(C(=O)Nc3n[nH]c4ccc(Cc5cc(F)cc(F)c5)cc34)c(NC3CCOCC3)c2)CC1 | i
Cc1ccc(-c2nnn3c2nc(NCC2CCCO2)c2ccccc23)cc1 (stereo not drawn) | i
NC(=O)c1cccc2cn(-c3ccc([C@@H]4CCCNC4)cc3)nc12 | +!
CC1(C(=O)NCc2ccccc2Cl)Cn2cnc(C(=O)NCCN3CCOCC3)c2C(=O)N1C1CC1 (stereo not drawn) | i
CC(C)NC(=O)c1ccc2c(=O)n(Cc3ccccc3)c3nn(CC(=O)NC(C)(C)C)c(=O)n3c2c1 | i
CC(C)c1noc(-c2cn(C3CCCN(C(=O)c4ccc[nH]4)C3)nn2)n1 (stereo not drawn) | i
NS(=O)(=O)c1ccc(-n2nc(C(F)(F)F)cc2-c2ccc(Cl)cc2)cc1 | i
COc1ccc(C)cc1Nc1nc2c(S(=O)(=O)c3ccccc3)nnn2c2ccccc12 | i
Cc1cc(=O)n(CC(=O)NC(C)CCc2ccccc2)c(N2CCc3ccccc3C2)n1 (stereo not drawn) | i
COc1ccc(C(=O)COC(=O)C(Cc2c[nH]c3ccccc23)NC(=O)c2ccc(Br)cc2)cc1 (stereo not drawn) | i
SMILES | Methyltransferases
CCOc1ccc(C2c3cccn3-c3sc4c(c3CN2C(=O)Nc2cccc(C)c2)CCCC4)cc1 (stereo not drawn) | i
COC(=O)C1=CO[C@@H](O[C@@H]2O[C@H](CO)[C@@H](O)[C@H](O)[C@H]2O)C2C1C(=O)C[C@H]2C (stereo partly drawn) | i
CCCNC(=O)CCc1ccnc(N2CCCC2)c1 | i
CCC(C)NC(=O)c1ccc2c(=O)n(C)c3nn(Cc4ccc(N5CCCC5=O)cc4)c(=O)n3c2c1 (stereo not drawn) | i
Cc1ccc(Cn2c(=O)c3ccccc3n3c(=O)n(CC(=O)Nc4ccc5c(c4)OCO5)nc23)cc1 | i
Cc1ccccc1CNC(=O)C(C)n1ccc2cc(S(=O)(=O)N3CCCCC3)ccc21 (stereo not drawn) | i
O=C1CC(c2noc(-c3cccs3)n2)CN1C1CCCCC1 (stereo not drawn) | i
CC(=O)OC/C(=C/C(=O)O)CC[C@@H]1C(C=O)=CC[C@@H]2C(C)(C)CCC[C@@]12C | +
COc1cccc(CNc2nc3c(-c4ccc(Cl)cc4)nnn3c3ccccc23)c1 | i
CCOC(=O)C1CCN(C(=O)C2COC3(CCCCC3)N2C(=O)c2cc(F)cc(F)c2)CC1 (stereo not drawn) | i
CCCC1c2cccn2CCN1C(=O)Nc1cccc(C)c1 (stereo not drawn) | i
Cc1[nH]c(/C=C2\C(=O)Nc3cc(-c4ccccc4)ccc32)c(C)c1CCC(=O)O | i
COC(=O)C1(C)c2[nH]c3ccccc3c2CCN1C(=O)CCl (stereo not drawn) | i
Cc1ccc(NC(=O)N2CCn3cccc3C2C)cc1Cl (stereo not drawn) | i
CS(=O)(=O)c1ccc(-n2nc(C(F)(F)F)cc2-c2ccc(F)cc2)cc1 | i
COCCCNC(=O)c1ccc(Cn2c(=O)c3ccccc3n(Cc3ccc(C(C)C)cc3)c2=O)cc1 | i
CC(=O)/C=C/C1(O)C(C)=CC(=O)CC1(C)C (stereo not drawn) | i
c1cc(OCCN2CCCCC2)cc(-c2n[nH]c3ccc(-c4ncn[nH]4)cc23)c1 | +
CSc1ccc(C(=O)N2C[C@@H](CN3CCN(C)CC3)[C@@H](CO)C2)cc1 | i
NC1(C(=O)O)CCCCC1 | i
CCCn1c(=O)c2ccc(Cl)cc2n2c(=O)n(CC(=O)c3ccc(OC)c(OC)c3)nc12 | i
Cc1ccc(-c2n[nH]n3c2nc(=O)c2ccc(C(=O)N4CCN(c5ccc(F)cc5)CC4)cc23)cc1 | i
CC(C)CC(NC(=O)OCc1ccccc1)C(=O)NC(CC(C)C)C(=O)NC(CCC(=O)O)C(=O)Nc1ccc2ccccc2c1 (stereo not drawn) | i
c1cc2c(cc1CN1CCOCC1)CNCCO2 | i
COc1ccc(C(=O)CSc2nnc3n(C)c(=O)c4ccc(C(=O)NC5CCCC5)cc4n23)cc1 | i
SMILES | Methyltransferases
CN(C)c1ccc(NC(=O)NS(=O)(=O)c2ccc(Cl)cc2)cc1 | +
CC1C(OC(=O)c2ccccc2)C(O)C2C(C(=O)O)=COC(OC3OC(CO)C(O)C(O)C3O)C12 (stereo not drawn) | i
CCCn1c(=O)c2ccc(Cl)cc2n2c(=O)n(Cc3ccc(F)cc3)nc12 | i
CN1CCC(CNc2ccc3ncc(-c4cccc(OC(F)(F)F)c4)n3n2)CC1 | +!
COCc1c(O)c(C(=O)O)c(C)c2c1OC(=O)c1c(C)cc(O)c(CO)c1O2 | +
CCCn1c(=O)c2ccc(C(=O)NC(C)CC)cc2n2c(=O)n(Cc3cccc(Cl)c3)nc12 (stereo not drawn) | i
O=C(Cn1nc2n(Cc3ccc(F)cc3)c(=O)c3ccccc3n2c1=O)NC1CCCCC1 | i
COC(=O)C1=COC(O[C@@H]2O[C@H](CO[C@@H]3O[C@H](COC(=O)/C=C\c4ccc(O)cc4)[C@@H](O)[C@H](O)[C@H]3O)[C@@H](O)[C@H](O)[C@H]2O)C2C(CO)=CCC12 (stereo partly drawn) | i
CN(C)CCC=C1c2ccccc2CCc2ccccc21 | +
CC(=O)N1CCN(NC(=O)c2ccc(F)cc2)CC1 | i
